From PubChem BioAssay (EPA / NIEHS)
Inconclusive results are not listed. Active and inactive are the calls of the source. Rule for the calls, unless noted: active = hit-call score of the fitted dose curve at least 0.9, where 1 is the maximum; inactive = score below 0.9.

Columns and labels:
[1] = target: Paired box protein Pax-6 (Homo sapiens) (UniProt P26367); test: ATG_Pax6_CIS: Attagene CIS-FACTORIAL HepG2 Assay for human Paired Box 6 (PAX6) (AID 2282956); settings: HepG2 CIS-FACTORIAL PAX6 reporter transcription, RNA readout; actives raise or lower the signal
Sequence of Paired box protein Pax-6 (Homo sapiens) (P26367 whole entry, looked up): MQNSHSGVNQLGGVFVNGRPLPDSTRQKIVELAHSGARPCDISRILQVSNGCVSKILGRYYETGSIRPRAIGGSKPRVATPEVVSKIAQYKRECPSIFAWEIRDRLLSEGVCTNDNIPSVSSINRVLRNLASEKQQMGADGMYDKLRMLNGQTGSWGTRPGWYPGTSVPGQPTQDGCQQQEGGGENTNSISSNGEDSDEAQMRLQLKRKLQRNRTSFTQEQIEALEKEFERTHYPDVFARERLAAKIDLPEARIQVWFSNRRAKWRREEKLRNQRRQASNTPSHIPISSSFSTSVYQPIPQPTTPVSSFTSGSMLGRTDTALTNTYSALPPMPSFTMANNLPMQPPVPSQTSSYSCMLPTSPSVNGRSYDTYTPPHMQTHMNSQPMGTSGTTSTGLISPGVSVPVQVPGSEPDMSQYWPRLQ
How it was run: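 HepG2 cells transiently transfected with cis-promoter-driven multiplexed reporter units sensing endogenous transcription factor activity; 24 h chemical exposure. Reporter mRNA quantified by RT-PCR, 6-FAM labelling, HpaI digestion and capillary electrophoresis; bidirectional fit versus DMSO baseline.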

[2] = ATG_PXRE_CIS: Attagene CIS-FACTORIAL HepG2 Assay for human Pregnane X Receptor Element (PXRE) (AID 2282957); settings: HepG2 Attagene CIS-FACTORIAL PXRE reporter, mRNA; actives raise or lower the signal
How it was run: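 Cells: HepG2, transiently transfected reporter units under cis promoter control. Exposure: 24 h. Detection: reporter mRNA via RT-PCR/CE fluorescence; bidirectional fitting, DMSO-referenced.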

[3] = ATG_PPRE_CIS: Attagene CIS-FACTORIAL HepG2 Assay for human Peroxisome Proliferator-activated Response Element (PPRE) (AID 2282958); settings: HepG2 PPRE cis-element reporter, Attagene transcription factor profiling; actives raise or lower the signal
How it was run: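 In this cell-based multiplex, a PPRE cis element drives a reporter sequence in transiently transfected HepG2 cells. Following 24 h treatment, labeled cDNA amplicons are sized and quantified by capillary electrophoresis, with DMSO defining baseline.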

[4] = ATG_RORE_CIS: Attagene CIS-FACTORIAL HepG2 Assay for human RAR-related Orphan Receptor Element (RORE) (AID 2282959); settings: HepG2 Attagene cis-factorial RORE reporter, mRNA; actives raise or lower the signal
How it was run: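 Endogenous factor activity at a cis response element is read as reporter transcript levels in HepG2 cells, 24 h post-dose. Transcripts are quantified by RT-PCR with capillary electrophoresis, and data fitted in both directions against DMSO.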

[5] = ATG_Sox_CIS: Attagene CIS-FACTORIAL HepG2 Assay for human SRY-box transcription factor (SOX) (AID 2282960); settings: HepG2 Attagene cis-factorial SOX reporter, mRNA; actives raise or lower the signal
How it was run: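 Measures mRNA induction of a SOX1-associated reporter in HepG2 after 24 h dosing. Fluorescently labelled RT-PCR fragments are separated by capillary electrophoresis, and gain or loss relative to DMSO control is fitted.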

[6] = target: Transcription factor Sp1 (Homo sapiens) (UniProt P08047); test: ATG_Sp1_CIS: Attagene CIS-FACTORIAL HepG2 Assay for human Specificity Protein 1 (Sp1) (AID 2282961); settings: HepG2 Sp1 cis-reporter transcription, actives raise or lower the signal
Sequence of Transcription factor Sp1 (Homo sapiens) (P08047 whole entry, looked up): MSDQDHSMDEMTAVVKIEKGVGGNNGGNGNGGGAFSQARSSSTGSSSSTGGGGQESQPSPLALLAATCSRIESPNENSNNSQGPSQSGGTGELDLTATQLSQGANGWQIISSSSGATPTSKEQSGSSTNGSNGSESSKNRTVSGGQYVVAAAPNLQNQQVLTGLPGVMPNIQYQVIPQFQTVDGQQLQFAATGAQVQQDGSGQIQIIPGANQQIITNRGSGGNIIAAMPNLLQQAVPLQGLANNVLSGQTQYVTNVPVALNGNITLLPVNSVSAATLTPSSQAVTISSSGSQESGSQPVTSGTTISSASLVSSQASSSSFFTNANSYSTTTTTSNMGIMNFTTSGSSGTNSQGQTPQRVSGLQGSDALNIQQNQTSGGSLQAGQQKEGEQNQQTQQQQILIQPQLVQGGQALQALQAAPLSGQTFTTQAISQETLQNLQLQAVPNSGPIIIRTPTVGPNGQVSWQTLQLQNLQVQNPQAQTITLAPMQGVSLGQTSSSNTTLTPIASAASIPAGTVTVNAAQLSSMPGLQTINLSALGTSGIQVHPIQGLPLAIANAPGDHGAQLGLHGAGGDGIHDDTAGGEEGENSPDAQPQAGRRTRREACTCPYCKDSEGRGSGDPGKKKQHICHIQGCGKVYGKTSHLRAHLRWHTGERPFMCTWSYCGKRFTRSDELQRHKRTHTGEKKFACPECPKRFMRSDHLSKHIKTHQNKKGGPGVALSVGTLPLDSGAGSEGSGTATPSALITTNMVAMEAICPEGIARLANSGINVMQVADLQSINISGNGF
How it was run: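 Cells: HepG2, transiently transfected with cis-regulated multiplexed reporters. Exposure: 24 h. Detection: reporter transcripts amplified, fluorescently labeled, restriction-digested and sized by capillary electrophoresis. Analysis: bidirectional fit relative to DMSO.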

[7] = ATG_SREBP_CIS: Attagene CIS-FACTORIAL HepG2 Assay for human Sterol Regulatory Element Binding (SREBP) (AID 2282962); settings: HepG2 Attagene cis-factorial SREBP reporter, mRNA; actives raise or lower the signal
How it was run: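 HepG2 cells transiently transfected with multiplexed cis-promoter reporter units sensing endogenous transcription factors; reporter mRNA measured 24 h after dosing by RT-PCR, 6-FAM labeling, HpaI digestion and capillary electrophoresis. Bidirectional fit versus DMSO.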

[8] = ATG_TA_CIS: Attagene CIS-FACTORIAL HepG2 Assay for human TA Basal Promoter (AID 2282964); settings: HepG2 Attagene CIS-factorial TA basal promoter reporter; actives raise or lower the signal
How it was run: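 Cis-factorial format in HepG2: reporters report endogenous factors, not chimeric Gal4 fusions. After 24 h treatment, reporter transcripts were measured by RT-PCR-capillary electrophoresis fluorescence, analysed bidirectionally versus DMSO.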

[9] = ATG_TCF_b_cat_CIS: Attagene CIS-FACTORIAL HepG2 Assay for human T-Cell-Factor with beta-catenin (TCF/b-cat) (AID 2282965); settings: HepG2 TCF/beta-catenin cis-reporter transcription, actives raise or lower the signal
How it was run: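 HepG2 cells transiently transfected with cis-promoter-driven multiplexed reporter units; reporter mRNA measured 24 h after dosing by RT-PCR, FAM labelling, HpaI digestion and capillary electrophoresis. Bidirectional fitting relative to DMSO baseline.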

[10] = ATG_TAL_CIS: Attagene CIS-FACTORIAL HepG2 Assay for human TAL Basal Promoter (AID 2282966); settings: HepG2 Attagene cis-factorial TAL promoter reporter; actives raise or lower the signal;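 note: background control endpoint measuring basal TAL promoter reporter mRNA not a specific factor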
How it was run: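 RT-PCR plus capillary electrophoresis quantifies reporter mRNA induction in transiently transfected HepG2 cells after 24 h chemical treatment. DMSO serves as negative control and baseline for bidirectional fitting.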

[11] = ATG_TGFb_CIS: Attagene CIS-FACTORIAL HepG2 Assay for human Transforming Growth Factor (TGF) (AID 2282967); settings: HepG2 Attagene CIS TGFb reporter, mRNA transcription; actives raise or lower the signal
How it was run: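 Multiplexed cis-reporter HepG2 system, 24 h treatment; mRNA induction read by fluorescence after RT-PCR and CE; DMSO negative control, bidirectional curve fitting.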

[12] = ATG_VDRE_CIS: Attagene CIS-FACTORIAL HepG2 Assay for human Vitamin D Receptor Element (VDRE) (AID 2282968); settings: HepG2 VDRE cis-reporter transcription, actives raise or lower the signal
How it was run: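 Transiently transfected HepG2 cells carrying cis-regulated reporter transcription units were exposed for 24 h. Reporter mRNA was measured by RT-PCR with fluorescent labelling and capillary electrophoresis, and fitted in both directions against DMSO.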

[13] = target: X-box-binding protein 1 (Homo sapiens) (UniProt P17861); test: ATG_Xbp1_CIS: Attagene CIS-FACTORIAL HepG2 Assay for human X-box Binding Protein 1 (XBP1) (AID 2282972); settings: HepG2 XBP1 cis-element reporter, Attagene multiplex; actives raise or lower the signal
Sequence of X-box-binding protein 1 (Homo sapiens) (P17861 whole entry, looked up): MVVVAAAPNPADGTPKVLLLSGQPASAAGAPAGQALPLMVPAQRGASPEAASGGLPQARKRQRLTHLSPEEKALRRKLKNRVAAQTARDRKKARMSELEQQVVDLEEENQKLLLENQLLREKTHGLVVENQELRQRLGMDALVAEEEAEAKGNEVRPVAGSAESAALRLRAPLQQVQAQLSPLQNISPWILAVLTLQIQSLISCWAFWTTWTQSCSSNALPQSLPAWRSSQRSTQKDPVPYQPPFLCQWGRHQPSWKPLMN
How it was run: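 HepG2 cells transiently transfected with multiple cis-element reporter units report endogenous TF activity; 24 h exposure, then reporter mRNA measured by RT-PCR, 6-FAM labelling, HpaI digestion and capillary electrophoresis. Bidirectional fitting versus DMSO.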

[14] = ATG_GAL4_TRANS: Attagene TRANS-FACTORIAL HepG2 Assay for GAL4 (Internal Marker) (AID 2282976; active = hit-call score of the fitted dose curve at least 0.9, where 1 is the maximum); settings: HepG2 Attagene TRANS GAL4 internal marker reporter
How it was run: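 In transfected human HepG2 liver cells dosed 24 h, GAL4 reporter mRNA serves as a baseline marker. Detection by RT-PCR with fluorescent capillary electrophoresis, activity fitted upward relative to DMSO.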

[15] = target: Signal transducer and activator of transcription 3 (Homo sapiens) (UniProt P40763); test: ATG_STAT3_CIS: Attagene CIS-FACTORIAL HepG2 Assay for human Signal Transducer and Activator of Transcription 3 (STAT3) (AID 2282963); settings: HepG2, Attagene cis-factorial STAT3 reporter transcription; actives raise or lower the signal
Sequence of Signal transducer and activator of transcription 3 (Homo sapiens) (P40763 whole entry, looked up): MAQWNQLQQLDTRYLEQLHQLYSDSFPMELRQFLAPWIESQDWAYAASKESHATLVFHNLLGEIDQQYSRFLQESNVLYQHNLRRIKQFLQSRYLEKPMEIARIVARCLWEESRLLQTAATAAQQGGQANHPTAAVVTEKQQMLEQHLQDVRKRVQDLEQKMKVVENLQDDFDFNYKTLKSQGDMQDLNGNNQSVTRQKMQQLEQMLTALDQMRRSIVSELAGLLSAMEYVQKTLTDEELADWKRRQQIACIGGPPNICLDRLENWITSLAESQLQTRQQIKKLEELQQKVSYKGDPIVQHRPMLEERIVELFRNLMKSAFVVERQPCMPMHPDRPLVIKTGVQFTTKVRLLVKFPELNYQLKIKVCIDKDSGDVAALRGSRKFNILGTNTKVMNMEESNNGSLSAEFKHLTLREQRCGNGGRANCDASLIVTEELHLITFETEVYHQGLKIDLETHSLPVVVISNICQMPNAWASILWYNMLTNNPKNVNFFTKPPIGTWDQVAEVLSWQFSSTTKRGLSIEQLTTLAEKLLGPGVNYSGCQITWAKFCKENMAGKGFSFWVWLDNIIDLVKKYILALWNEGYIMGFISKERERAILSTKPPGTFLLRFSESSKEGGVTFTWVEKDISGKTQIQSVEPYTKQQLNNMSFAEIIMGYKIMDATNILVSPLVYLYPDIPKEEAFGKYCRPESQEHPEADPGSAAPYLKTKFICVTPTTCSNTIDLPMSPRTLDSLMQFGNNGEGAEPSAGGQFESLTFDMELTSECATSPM
How it was run: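 HepG2 cells transiently transfected with multiple cis-element-driven reporter units report endogenous transcription factor activity. After 24 h compound exposure, reporter mRNA is measured by RT-PCR, 6-FAM labelling, HpaI digestion and capillary electrophoresis. Fitted bidirectionally versus DMSO.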

[16] = target: Nuclear receptor subfamily 1 group I member 3 (Homo sapiens) (UniProt Q14994); test: ATG_CAR_TRANS: Attagene TRANS-FACTORIAL HepG2 Assay for human Constitutive Androstane Receptor (CAR) (AID 2282969; active = hit-call score of the fitted dose curve at least 0.9, where 1 is the maximum;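 note: activators raise reporter mRNA above DMSO so AC50 marks induction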); settings: HepG2 Attagene TRANS-FACTORIAL CAR reporter
Sequence of Nuclear receptor subfamily 1 group I member 3 (Homo sapiens) (Q14994 whole entry, looked up, the tested form may be a part): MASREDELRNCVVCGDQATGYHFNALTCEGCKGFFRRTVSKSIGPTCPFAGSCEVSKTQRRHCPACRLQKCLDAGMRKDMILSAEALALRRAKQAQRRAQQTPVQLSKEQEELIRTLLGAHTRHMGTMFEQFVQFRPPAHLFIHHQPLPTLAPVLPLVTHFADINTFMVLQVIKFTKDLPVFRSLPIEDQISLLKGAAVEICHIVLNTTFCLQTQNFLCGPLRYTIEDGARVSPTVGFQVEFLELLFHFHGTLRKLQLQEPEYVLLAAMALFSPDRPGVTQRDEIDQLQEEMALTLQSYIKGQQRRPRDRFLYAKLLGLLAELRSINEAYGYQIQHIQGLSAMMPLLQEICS
How it was run: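 HepG2 cells transiently transfected with GAL4-UAS reporter units; TRANS format reads activity of exogenous chimeric NR-Gal4 protein. After 24 h dosing, reporter mRNA quantified by RT-PCR, 6-FAM labelling and capillary electrophoresis; gain of signal fitted against DMSO.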

[17] = target: Estrogen receptor (Homo sapiens) (UniProt P03372); test: ATG_ERa_TRANS: Attagene TRANS-FACTORIAL HepG2 Assay for human Estrogen Receptor alpha (ERa) (AID 2282970; active = hit-call score of the fitted dose curve at least 0.9, where 1 is the maximum); settings: HepG2 Attagene TRANS ERa GAL4 reporter, mRNA
Sequence of Estrogen receptor (Homo sapiens) (P03372 whole entry, looked up, the tested form may be a part): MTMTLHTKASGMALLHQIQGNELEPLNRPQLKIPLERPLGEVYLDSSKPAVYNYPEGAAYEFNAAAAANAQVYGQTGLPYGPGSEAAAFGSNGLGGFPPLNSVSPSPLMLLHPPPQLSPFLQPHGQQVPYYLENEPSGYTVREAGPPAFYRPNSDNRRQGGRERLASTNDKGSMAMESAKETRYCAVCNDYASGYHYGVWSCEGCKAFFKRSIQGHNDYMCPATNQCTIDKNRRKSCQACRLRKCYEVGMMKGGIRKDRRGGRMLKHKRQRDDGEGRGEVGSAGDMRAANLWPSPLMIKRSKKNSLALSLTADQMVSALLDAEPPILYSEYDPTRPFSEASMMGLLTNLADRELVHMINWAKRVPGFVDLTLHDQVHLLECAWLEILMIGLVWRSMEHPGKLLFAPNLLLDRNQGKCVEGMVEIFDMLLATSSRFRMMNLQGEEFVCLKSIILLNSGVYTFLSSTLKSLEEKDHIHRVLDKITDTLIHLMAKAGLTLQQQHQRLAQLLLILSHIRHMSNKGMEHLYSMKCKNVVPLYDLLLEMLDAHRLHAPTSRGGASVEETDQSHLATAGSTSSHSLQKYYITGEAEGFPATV
How it was run: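 Cells: HepG2, transiently transfected. Construct: GAL4-UAS reporter units regulated by exogenous NR-Gal4 chimeras. Time: 24 h. Detection: reporter mRNA by RT-PCR, capillary electrophoresis, fluorescence. Baseline: DMSO, upward fitting.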

[18] = target: Steroid hormone receptor ERR1 (Homo sapiens) (UniProt P11474); test: ATG_ERRa_TRANS: Attagene TRANS-FACTORIAL HepG2 Assay for human Estrogen-Related Receptor alpha (ERRa) (AID 2282971; active = hit-call score of the fitted dose curve at least 0.9, where 1 is the maximum); settings: HepG2 Attagene TRANS reporter, ERRa transactivation
Sequence of Steroid hormone receptor ERR1 (Homo sapiens) (P11474 whole entry, looked up, the tested form may be a part): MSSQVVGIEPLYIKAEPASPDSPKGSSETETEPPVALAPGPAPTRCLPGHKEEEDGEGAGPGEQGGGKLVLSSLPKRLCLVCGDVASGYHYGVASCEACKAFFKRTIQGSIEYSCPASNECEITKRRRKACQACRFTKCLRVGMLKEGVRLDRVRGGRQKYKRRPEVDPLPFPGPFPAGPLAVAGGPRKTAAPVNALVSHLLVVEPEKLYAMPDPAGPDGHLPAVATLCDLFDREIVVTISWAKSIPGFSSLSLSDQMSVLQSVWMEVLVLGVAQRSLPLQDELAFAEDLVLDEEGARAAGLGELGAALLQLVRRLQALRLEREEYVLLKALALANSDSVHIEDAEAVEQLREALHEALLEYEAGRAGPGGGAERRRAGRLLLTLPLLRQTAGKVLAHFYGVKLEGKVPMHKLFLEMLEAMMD
How it was run: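 Reporter transcripts from ERRa-Gal4 chimera activity measured in transiently transfected human HepG2 cells 24 hours after dosing, using RT-PCR with 6-FAM primer extension, HpaI digestion and capillary electrophoresis; DMSO is baseline.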

[19] = ATG_M_19_TRANS: Attagene TRANS-FACTORIAL HepG2 Assay for M19 Transcription Factor (Internal Marker) (AID 2282974; active = hit-call score of the fitted dose curve at least 0.9, where 1 is the maximum); settings: HepG2 Attagene TRANS-FACTORIAL M19 internal marker reporter
How it was run: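 Reporter mRNA induction was measured in transfected HepG2 cells 24 h after dosing. Endpoint fitted upward relative to DMSO and serves as a background control within the multiplexed TRANS panel.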

[20] = target: Estrogen-related receptor gamma (Homo sapiens) (UniProt P62508); test: ATG_ERRg_TRANS: Attagene TRANS-FACTORIAL HepG2 Assay for human Estrogen-Related Receptor gamma (ERRg) (AID 2282977; active = hit-call score of the fitted dose curve at least 0.9, where 1 is the maximum;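 note: hits increase reporter signal over DMSO so potencies reflect activators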); settings: HepG2 Attagene TRANS reporter, ERRg transactivation
Sequence of Estrogen-related receptor gamma (Homo sapiens) (P62508 whole entry, looked up, the tested form may be a part): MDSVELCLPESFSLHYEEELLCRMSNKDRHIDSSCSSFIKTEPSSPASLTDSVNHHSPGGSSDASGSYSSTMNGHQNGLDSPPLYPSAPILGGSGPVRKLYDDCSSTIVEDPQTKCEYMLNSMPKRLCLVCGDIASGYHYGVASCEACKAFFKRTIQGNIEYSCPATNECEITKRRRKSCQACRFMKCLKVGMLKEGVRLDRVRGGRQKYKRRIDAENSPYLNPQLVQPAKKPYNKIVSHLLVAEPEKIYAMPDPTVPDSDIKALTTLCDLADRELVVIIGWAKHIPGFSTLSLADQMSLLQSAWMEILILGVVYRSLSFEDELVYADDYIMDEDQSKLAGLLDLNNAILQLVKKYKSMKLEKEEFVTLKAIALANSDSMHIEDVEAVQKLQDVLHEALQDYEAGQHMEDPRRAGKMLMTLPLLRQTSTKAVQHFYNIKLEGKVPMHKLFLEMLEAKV
How it was run: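 HepG2 cells transiently transfected with multiplexed GAL4-UAS reporter units driven by chimeric NR-Gal4 proteins; 24 h exposure. Reporter mRNA quantified by RT-PCR, fluorescent labelling, HpaI digestion and capillary electrophoresis; gain of signal vs DMSO.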

Measured: AC50

CC[Si](OC(C)=O)(OC(C)=O)OC(C)=O
active: [2] 6.28 µM | [12] 33.8 µM
not listed: [14] | [15] | [16] | [17] | [18] | [19] | [20]
inactive: all other assays above

CC(C=O)Cc1ccc(C(C)C)cc1 (stereo unspecified)
active: [2] 24 µM
not listed: [15] | [16] | [17] | [18] | [19] | [20]
inactive: all other assays above

CC(=O)C(=O)O
not listed: [6] | [16] | [17] | [18] | [19] | [20]
inactive: all other assays above

CN(C)CCCN
not listed: [7] | [11] | [13] | [14] | [18] | [19] | [20]
inactive: all other assays above

Nc1cc([N+](=O)[O-])ccc1O
not listed: [8] | [11] | [17]
inactive: all other assays above

Cc1ccc2ccccc2n1
active: [2] 58.9 µM
not listed: [15] | [16] | [17] | [18] | [20]
inactive: all other assays above

Cc1ccc(O)c(C(C)(C)C)c1
active: [1] 138 µM | [2] 25.1 µM | [4] 162 µM | [7] 100 µM | [10] 181 µM | [12] 100 µM | [13] 142 µM
not listed: [6] | [14] | [17] | [18] | [20]
inactive: all other assays above
